Source: PubChem
Only some compounds are listed: those with a hit (about 17% of all), similar ones and a draw of the others.
DT40 TDP1 CPT: growth inhibition of DT40 Tdp1-/-;hTDP1 cells with camptothecin (screen for TDP1 inhibitors). chicken DT40 Tdp1-/-;hTDP1 cells + 20 nM CPT, ATP luminescence, 48 h. hit rate 12% among 420,000. Potency, µM (titrated, usually from 46.2 µM), for inactives: at the top dose activity change, negative = growth inhibition, usual class: inhibitors. AID 686979; also: % is scaled to controls: 0 for no effect and ±100 for the full control effect; nearly all actives have a fitted effect of over 55% in size
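Cell growth measured by CellTiter-Glo luminescence after a minimum 48 h, 37 C compound exposure with 20 nM CPT in Tdp1-knockout DT40 cells stably expressing hTDP1, seeded 400/well; qHTS titration format.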
TDP1 block: inhibitors of human tyrosyl-DNA phosphodiesterase TDP1 | recombinant TDP1, AlphaScreen DNA substrate cleavage | Potency, µM (doses to about 130 µM), inactives show at the top dose activity change, negative = inhibition, actives largely listed as inhibitors | hit rate 0.28% among 350,000; also: % is scaled to controls: 0 for no effect and ±100 for the full control effect; nearly all actives have a fitted effect of over 40% in size
Target sequence (Q9NUW8 whole entry, looked up): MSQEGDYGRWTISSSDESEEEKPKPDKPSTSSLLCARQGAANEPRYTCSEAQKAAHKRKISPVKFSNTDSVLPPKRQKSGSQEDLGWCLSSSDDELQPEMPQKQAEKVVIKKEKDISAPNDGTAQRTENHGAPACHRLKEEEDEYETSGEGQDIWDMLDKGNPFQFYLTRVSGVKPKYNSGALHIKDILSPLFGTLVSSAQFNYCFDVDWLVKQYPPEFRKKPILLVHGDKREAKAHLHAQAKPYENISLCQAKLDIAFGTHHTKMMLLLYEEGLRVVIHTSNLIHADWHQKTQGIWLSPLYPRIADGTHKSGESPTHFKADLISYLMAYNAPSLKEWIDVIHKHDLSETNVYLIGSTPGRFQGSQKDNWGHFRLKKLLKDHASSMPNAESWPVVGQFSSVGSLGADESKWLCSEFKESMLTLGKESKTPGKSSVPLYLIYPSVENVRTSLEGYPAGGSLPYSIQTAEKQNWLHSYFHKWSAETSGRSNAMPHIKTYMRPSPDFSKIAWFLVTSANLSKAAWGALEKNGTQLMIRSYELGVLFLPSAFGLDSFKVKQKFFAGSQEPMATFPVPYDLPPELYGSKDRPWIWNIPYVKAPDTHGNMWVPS
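Signal: AlphaScreen proximity between streptavidin donor and anti-FITC acceptor beads on intact substrate. Reaction: Tdp1 1 nM, substrate 15 nM final, 5 min RT after 15 min compound preincubation.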
ClpP mod: qHTS Assay for Activators of ClpP. ATP-dependent Clp protease proteolytic subunit (Bacillus subtilis (strain 168)), P80244. purified B. subtilis ClpP, FRET peptide cleavage, 20 min. Potency, µM (series often up to 57.5 µM), without a hit: at the highest dose activity change, negative = active. hit rate 1.9% among 340,000; active = well fitted falling curve with a large enough effect; inconclusive = small, poorly fitted or top-dose-only effect; inactive = no such curve, though single readings can be large or run the other way; also: the source files actives as falling curves though it sought activators and does not explain the sign; nearly all actives have a fitted effect of over 65% in size
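FRET quenching reversal measured ClpP activation: 10 microg/mL B. subtilis ClpP at pH 8 with the FRET-FV decapeptide, read at 430 nm after 320 nm excitation. The 20-min minus 0-min signal was scaled between DMSO/no-enzyme wells and ADEP (5.8 microM final).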
TDP1 cell noCPT: qHTS for Inhibitors of human tyrosyl-DNA phosphodiesterase 1 (TDP1): qHTS in cells in absence of CPT; DT40 Tdp1-/- hTDP1 cells, no CPT, ATP luminescence, 48 h; Potency, µM (highest dose often 46.2 µM), inactives show at the top dose activity change, negative = growth inhibition, usual class: inhibitors; hit rate 15% among 420,000; also: % is scaled to controls: 0 for no effect and ±100 for the full control effect; nearly all actives have a fitted effect of over 55% in size
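Growth of hTDP1-complemented DT40 Tdp1-knockout cells is measured by ATP luminescence after at least 48 hr compound exposure at 37 °C, with DMSO substituting for the 20 nM CPT used in the parallel screen.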
* marks the source's active call; other numbers are inactive results; ? = inconclusive; . = no result shown; [ ] = dose if it differs, or a comment. Unless noted, calls follow the shape of the dose curve; as a rule, active = well fitted curve in the direction sought with a large enough effect; inconclusive = small, poorly fitted or top-dose-only effect, or another doubt; inactive = no such curve, though single readings can be large; an effect the other way counts as inactive or inconclusive. Potency is read from the fitted curve at half-maximal effect.

SMILES	DT40 TDP1 CPT	TDP1 block	ClpP mod	TDP1 cell noCPT
NC1=NC[C@H](c2ccccc2)N1CC1CCCCC1	13µM*	.	-2%	16µM*
COc1ccccc1CNC(=O)COC(=O)CCN1C(=O)C2CC=CCC2C1=O (configuration not stated)	5%	.	-1%	-6%
Oc1ccccc1/C=N/Nc1cc(N2CCCC2)nc(N2CCCC2)n1	12µM*	11%	-5%	12µM*
COc1cc(C(=O)NCc2nnc(SCC(=O)Nc3nc4ccccc4s3)o2)cc(OC)c1OC	9.2µM*	3%	1%	10µM*
CCNC(=S)Nn1cnc2ccccc21	-8%	3%	-2%	0%
COC(=O)c1ccc(CCc2cc(O)ccc2O)cc1	2.9µM*	.	-8%	5.2µM*
Cc1cc(C)cc(NC(=S)Nc2ccc(Cl)c(Cl)c2)c1	?	-5%	.	21µM*
Cc1cc(C)c(S(=O)(=O)Nc2ccc3c4c(cccc24)CC3)c(C)c1	-101%	4%	-1%	3.7µM*
CCOc1cc(/C=N/Nc2nc(C)cc(=O)[nH]2)ccc1O	-23%	.	-4%	6%
Cc1ccc(S(=O)(=O)NNc2ccccc2)c(C)c1	?	2%	-4%	18µM*
CN(C)C(=O)CCc1ccc2c3c([nH]c2c1)[C@]1(C)[C@@H](C(=O)N2CCOCC2)C[C@H](CC(=O)NCc2ccco2)C(=O)N1CC3	-11%	1%[56.1 µM]	-2%	-13%
COc1cc(OC)cc(-c2c(C#Cc3ccsc3)c3cc(-c4cnc(OC)nc4)ccc3n2C)c1	16µM*	-2%	5%	?
Cc1cccc(-c2noc(CNC(=O)c3ccccc3Br)n2)c1	-17%	-2%	-2%	?
CCO[C@H]1OC(C(N)=O)=C[C@@H](C2CC2)[C@@H]1CCCO	10%	.	0%	0%
CCOc1ccc(N(C(=O)c2snc(C(N)=O)c2N)C(C(=O)NCC2CCCO2)c2ccc(C)o2)cc1 (configuration not stated)	18µM*	17%	.	?
O=C(NN=Cc1ccccc1O)C(O)(c1ccccc1)c1ccccc1	23µM*	.	5%	8.2µM*
CCCCc1ccc(NC(=O)c2cnccn2)cc1	0%	5%	.	-14%
CCOc1ccc(-c2nnn(CC(=O)NCc3ccc(F)cc3)n2)cc1OCC	-19%	-3%	-4%	-10%
NC(=O)c1ccsc1NC(=O)c1ccc2c(c1)CCCC2	15µM*	1%	-15%	?
C=C(C)Cn1c2ccc(NC(=O)CCc3cccc(Cl)c3)cc2c(=O)n1C	18µM*	.	4%	15µM*
COC(=O)c1sccc1OCc1cccc(OC)c1	7%	-1%	-2%	-24%
CCCCc1cc(=O)oc2cc(C)cc(OCC(=O)NCC3CCC(C(=O)O)CC3)c12 (configuration not stated)	-4%	.	5%	-5%
COc1cc(F)ccc1-c1csc(C(O)c2ccc(F)c(F)c2)n1 (configuration not stated)	?	.	2%	13µM*
COc1ccc2cc3c(N)nn(C(=O)c4ccccc4Cl)c3nc2c1	1.6µM*	8%	0%	?
COc1ccc(C)cc1S(=O)(=O)NC(C)C(=O)Nc1ccc2c(c1)OCO2 (configuration not stated)	11%	2%	.	8%
SMILES	DT40 TDP1 CPT	TDP1 block	ClpP mod	TDP1 cell noCPT
O=[N+]([O-])c1cccc(N=NNc2cccc([N+](=O)[O-])c2)c1	?	.	1%	18µM*
COc1ccc(N2CCN(C(=O)COC(=O)c3cccc(S(=O)(=O)Nc4cccc(C)c4)c3)CC2)cc1	16µM*	6%[0.505 µM]	.	?
COc1cccc(C(=O)Nc2sc3c(c2C#N)CCN(C(C)=O)C3)c1	2.1µM*	0%	-3%	1.5µM*
COc1ccccc1Nc1nn2c(=O)c3ccc(C(=O)N4CCCC(C)C4)cc3nc2s1 (configuration not stated)	12µM*	15%	1%	23µM*
CCn1c2ccccc2c2cc(CN3CCN(Cc4ccccc4C)CC3)ccc21	16µM*	-5%[12.3 µM]	?	?
CC(C)CCNC(=O)Nc1ccc2c(c1)N(Cc1ccccc1)C(=O)c1ccccc1S2	18µM*	5%	-2%	?
O=C(COC(=O)/C=C/c1cccc([N+](=O)[O-])c1)NCc1ccc2c(c1)OCO2	-6%	0%	0%	-17%
CCOc1ccc(/C=N/NC(=O)c2ccncc2)cc1OC	1%	.	-1%	-8%
CCC(=O)N1c2ccccc2CC1C(=O)NCCN1CCN(c2cc(Cl)ccc2C)CC1 (configuration not stated)	21µM*	9%	-1%	?
COC(=O)N1CCc2cc(OC)c(OC)cc2C1Cc1ccc(OC)cc1 (configuration not stated)	.	2%[21 µM]	.	.
CCCCc1c(-c2ccccc2OC)ncn1Cc1ccc(-c2ccccc2)cc1	15µM*	.	-18%	21µM*
Cc1ccc(S(=O)(=O)CCSc2n[nH]c(=O)n2-c2ccccc2)cc1	1%	0%	-1%	?
CC(=O)N1N=C(c2ccc(C(C)(C)C)cc2)OC1(C)C	15µM*	.	32µM*	10µM*
CC(C)CN(C(=O)COC(=O)CNC(=O)c1ccccc1F)c1c(N)n(Cc2ccccc2)c(=O)[nH]c1=O	-1%	.	1%	-5%
O=[N+]([O-])c1ccc2c(c1Nc1ccccc1)=NC1(CCCCC1)N=2	?	13%	-1%	?
COc1ccc(Cn2c(=O)[nH]c3cc(C(=O)N4CCN(c5ccccn5)CC4)ccc3c2=O)cc1	15µM*	4%	.	23µM*
COc1ccc(NC(=O)C2CCN(C3=NS(=O)(=O)C(c4ccc(C)c(C)c4)=C3C)CC2)c(OC)c1	?	8%	-1%	?
Cc1ccc(NC(=O)COC(=O)c2nn(C)c(=O)c3ccccc23)cc1F	0%	1%	-1%	6%
COc1cccc(CC2(CO)CCCN(Cc3ccccc3Cl)C2)c1 (configuration not stated)	?	.	-1%	?
Cc1ccc(C(=O)O)cc1NC(=O)c1nsc2ccccc12	8%	-8%	-4%	0%
COc1ccc(C=O)cc1OS(=O)(=O)c1ccc(NC(C)=O)cc1	?	0%	.	3.7µM*
O=C(O)CCC(=O)C(=O)O (tested in a mixture with another compound)	11%	15%[56.1 µM]	.	15%
COCCNC(=O)c1ccc(NC(=O)N2CCCCc3ccccc32)cc1	-5%	1%	-2%	-10%
